Test results as given in the supplement of paper PMC12350171.
Where a name gives a salt, the structure may show the parent alone.

What was measured:
Details in all cases: 20 µM
[1] = system: Salmonella enterica typhimurium; assay: growth AUC normalised to DMSO control (fraction of control); higher = less growth inhibition, active = hit call of the paper
How it was run: (§1)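 Pathogens were passaged twice under anaerobic conditions, then inoculated into pre-reduced mGAM plates at a starting OD578 of 0.01, with compound at 20 μM and 1% DMSO, and sealed with breathable membranes. For Haemophilus parainfluenzae, the medium was supplemented with hemin and NAD. OD578 was read every hour for 24 h in three biological replicates. Growth-curve AUC was calculated by the trapezoidal rule up to the exponential-to-stationary transition and normalised to DMSO controls on the same plate.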

Shigella flexneri = assay: as above
How it was run: as §1

Vibrio cholerae = assay: as above
How it was run: as §1

[2] = system: Yersinia pseudotuberculosis; assay: as above
How it was run: as §1

P. vulgatus RND KO = assay: growth AUC normalised to DMSO control (median) (fraction of control); higher = less growth inhibition, active = hit call of the paper
How it was run: (§2)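 After two overnight anaerobic passages, strains were inoculated at OD578 0.01 into mGAM in 96-well plates containing approved-drug library compounds at 20 μM and 1% DMSO. Growth was followed by reading OD578 hourly for 24 h within an anaerobic incubator. Area under the curve, taken by the trapezoidal rule up to the start of stationary phase, was normalised to same-plate vehicle wells, and the median of three biological replicates is listed.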

P. vulgatus WT = assay: as above
How it was run: as §2

[3] = system: S. enterica typhimurium WT; assay: as above
How it was run: as §2

[4] = system: S. enterica typhimurium tolC KO; assay: as above
How it was run: as §2

Measured: growth AUC normalised to DMSO control
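Throughout, for growth AUC normalised to DMSO control (median): active when median AUC fell below 0.1.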

Cc1cc2c(s1)Nc1ccccc1N=C2N1CCN(C)CC1 [Olanzapine]
inactive: [1] 0.997 | Shigella flexneri 0.996 | Vibrio cholerae 0.997 | [2] 1.01 | P. vulgatus RND KO 1.03 | P. vulgatus WT 1.03 | [3] 1.02 | [4] 0.994

C[C@]12CCC(=O)C=C1CC[C@@H]1[C@@H]2C(=O)C[C@@]2(C)[C@H]1CC[C@]2(O)C(=O)CO [Cortisone]
inactive: [1] 0.993 | Shigella flexneri 0.945 | Vibrio cholerae 0.983 | [2] 0.982 | P. vulgatus RND KO 0.994 | P. vulgatus WT 1 | [3] 1 | [4] 0.995

NC(=O)OCC(O)COc1ccc(Cl)cc1 (stereo not drawn) [Chlorphensin carbamate]
inactive: [1] 1.01 | Shigella flexneri 1.01 | Vibrio cholerae 1.03 | [2] 1.01 | P. vulgatus RND KO 0.992 | P. vulgatus WT 0.994 | [3] 1.02 | [4] 0.987

O=C1C(CC[S+]([O-])c2ccccc2)C(=O)N(c2ccccc2)N1c1ccccc1 (stereo not drawn) [Sulfinpyrazone]
inactive: [1] 0.996 | Shigella flexneri 1 | Vibrio cholerae 1 | [2] 0.971 | P. vulgatus RND KO 1 | P. vulgatus WT 1.01 | [3] 0.998 | [4] 0.985

CN1C(C(=O)Nc2ccccn2)=C(O)c2ccccc2S1(=O)=O [Piroxicam]
inactive: [1] 0.973 | Shigella flexneri 0.995 | Vibrio cholerae 0.892 | [2] 1.01 | P. vulgatus RND KO 1.01 | P. vulgatus WT 1.04 | [3] 1.01 | [4] 0.977

C[C@]12C[C@H](O)[C@H]3[C@@H](CCC4=CC(=O)CC[C@@]43C)[C@@H]1CC[C@@H]2C(=O)CO [Corticosterone]
inactive: [1] 1 | Shigella flexneri 0.978 | Vibrio cholerae 0.984 | [2] 0.996 | P. vulgatus RND KO 1 | P. vulgatus WT 1.01 | [3] 1.02 | [4] 1

CC(C)c1c(C(=O)Nc2ccccc2)c(-c2ccccc2)c(-c2ccc(F)cc2)n1CC[C@@H](O)C[C@@H](O)CC(=O)O [Atorvastatin]
inactive: [1] 1.01 | Shigella flexneri 1.04 | Vibrio cholerae 1.04 | [2] 1.01 | P. vulgatus RND KO 1.01 | P. vulgatus WT 1 | [3] 0.993 | [4] 0.994

CCn1cc(C(=O)O)c(=O)c2ccc(C)nc21 [Nalidixic acid sodium salt]
inactive: P. vulgatus RND KO 0.985 | P. vulgatus WT 0.969 | [3] 0.105
active: [1] 0.594 | Shigella flexneri 0.111 | Vibrio cholerae 0.035 | [2] 0.052 | [4] 0.0195

CC(C)C(=O)Nc1ccc([N+](=O)[O-])c(C(F)(F)F)c1 [Flutamide]
inactive: [1] 1.01 | Shigella flexneri 1.04 | Vibrio cholerae 1.01 | [2] 0.988 | P. vulgatus RND KO 1 | P. vulgatus WT 1.01 | [3] 0.985 | [4] 0.96

Clc1ccc(CCC(Cn2ccnc2)Sc2c(Cl)cccc2Cl)cc1 (stereo not drawn) [Butoconazole nitrate]
inactive: [1] 1 | Shigella flexneri 1.01 | Vibrio cholerae 0.98 | [2] 0.745 | P. vulgatus RND KO 0.998 | P. vulgatus WT 1 | [3] 1.01 | [4] 0.999

N/C(=N\C(=O)c1nc(Cl)c(N)nc1N)NCc1ccccc1 [Benzamil hydrochloride]
inactive: [1] 0.972 | Shigella flexneri 0.986 | Vibrio cholerae 0.99 | [2] 0.998 | P. vulgatus RND KO 0.996 | P. vulgatus WT 0.991 | [3] 0.998 | [4] 0.984

CN1CCN(C(c2ccccc2)c2ccc(Cl)cc2)CC1 (stereo not drawn) [Chlorcyclizine hydrochloride]
inactive: [1] 1 | Shigella flexneri 0.993 | Vibrio cholerae 0.927 | [2] 0.984 | P. vulgatus RND KO 0.987 | P. vulgatus WT 0.963 | [3] 0.992 | [4] 0.958

C=CC1=C(C(=O)O)N2C(=O)[C@@H](NC(=O)/C(=N\OCC(=O)O)c3csc(N)n3)[C@H]2SC1 [Cefixime]
active: [1] 0.00409 | Shigella flexneri 0.0268 | Vibrio cholerae 0.0803 | [2] 0.0395 | P. vulgatus RND KO 0.0155 | P. vulgatus WT 0.0102 | [3] 0.012 | [4] 0.00361

CCN(CC)CC#CCOC(=O)C(O)(c1ccccc1)C1CCCCC1 (stereo not drawn) [Oxybutynin chloride]
inactive: [1] 0.977 | Shigella flexneri 0.944 | Vibrio cholerae 0.935 | [2] 0.981 | P. vulgatus RND KO 0.976 | P. vulgatus WT 0.986 | [3] 0.999 | [4] 0.946

CC(=O)Nc1ccc(OCC(O)CNC(C)C)cc1 (stereo not drawn) [Practolol]
inactive: [1] 1 | Shigella flexneri 1.03 | Vibrio cholerae 1.02 | [2] 1.01 | P. vulgatus RND KO 1.02 | P. vulgatus WT 1.06 | [3] 1.02 | [4] 1.02

CCCCNC(=O)NS(=O)(=O)c1ccc(C)cc1 [Tolbutamide]
inactive: [1] 1.01 | Shigella flexneri 0.995 | Vibrio cholerae 0.956 | [2] 0.998 | P. vulgatus RND KO 1.02 | P. vulgatus WT 1.04 | [3] 0.996 | [4] 1

COCCCC/C(=N\OCCN)c1ccc(C(F)(F)F)cc1 [Fluvoxamine maleate]
inactive: [1] 0.992 | Shigella flexneri 0.974 | Vibrio cholerae 0.943 | [2] 0.993 | P. vulgatus RND KO 0.968 | P. vulgatus WT 0.963 | [3] 0.991 | [4] 0.957

Clc1ccc(CO/N=C(\Cn2ccnc2)c2ccc(Cl)cc2Cl)c(Cl)c1 [Oxiconazole nitrate]
inactive: [1] 1.02 | Shigella flexneri 1.04 | Vibrio cholerae 1.05 | [2] 0.983 | P. vulgatus RND KO 1.01 | P. vulgatus WT 1.04 | [3] 1 | [4] 0.909

CC1=C(C(=O)O)N2C(=O)[C@@H](NC(=O)[C@H](N)c3ccc(O)cc3)[C@H]2SC1 [Cefadroxil]
inactive: [1] 0.979 | Shigella flexneri 0.937 | Vibrio cholerae 0.967 | [2] 0.997 | P. vulgatus RND KO 1.01 | P. vulgatus WT 1 | [3] 0.996 | [4] 0.982

O=C1NCC2(CCN(CCc3ccccc3)CC2)O1 [Fenspiride hydrochloride]
inactive: [1] 0.967 | Shigella flexneri 0.947 | Vibrio cholerae 0.994 | [2] 0.971 | P. vulgatus RND KO 0.988 | P. vulgatus WT 0.974 | [3] 1 | [4] 0.993

c1coc(CNc2ncnc3[nH]cnc23)c1 [Kinetin]
inactive: [1] 1.01 | Shigella flexneri 1.02 | Vibrio cholerae 1.01 | [2] 0.992 | P. vulgatus RND KO 1.01 | P. vulgatus WT 1.05 | [3] 1 | [4] 1.01

C=CC(N)CCC(=O)O (stereo not drawn) [Vigabatrin hydrochloride]
inactive: [1] 1.02 | Shigella flexneri 1.02 | Vibrio cholerae 1.01 | [2] 0.997 | P. vulgatus RND KO 1.01 | P. vulgatus WT 1.06 | [3] 1.03 | [4] 0.992

CCOC(=O)C1=C[C@]2(CC)CCCN3CCc4c(n1c1ccccc41)[C@@H]32 [Vinpocetine]
inactive: [1] 0.974 | Shigella flexneri 1.03 | Vibrio cholerae 0.904 | [2] 1.01 | P. vulgatus RND KO 1 | P. vulgatus WT 0.988 | [3] 1 | [4] 0.972

C[C@]12CCC(=O)C=C1CC[C@@H]1[C@@H]2[C@@H](O)C[C@@]2(C)[C@H]1CC[C@]2(O)C(=O)CO [Hydrocortisone]
inactive: [1] 0.983 | Shigella flexneri 0.969 | Vibrio cholerae 0.97 | [2] 1.01 | P. vulgatus RND KO 0.98 | P. vulgatus WT 0.994 | [3] 0.999 | [4] 0.996

CCOC(=O)C(C)(C)Oc1ccc(Cl)cc1 [Clofibrate]
inactive: [1] 1.03 | Shigella flexneri 1.01 | Vibrio cholerae 1.03 | [2] 1.02 | P. vulgatus RND KO 1.03 | P. vulgatus WT 1.04 | [3] 1 | [4] 0.991

C=CC[N@@+]12CC[C@@]34c5ccccc5N5/C=C6/[C@H]7C[C@H]8[C@@]9(CC[N@@+]8(CC=C)C/C7=C/CO)c7ccccc7N(/C=C(/[C@@H](C[C@@H]31)/C(=C\CO)C2)[C@H]54)[C@@H]69 [Alcuronium chloride]
inactive: [1] 0.94 | Shigella flexneri 1 | Vibrio cholerae 1.09 | [2] 1.03 | P. vulgatus RND KO 1.05 | P. vulgatus WT 1.06 | [3] 1.01 | [4] 1

CCCC(CCC)C(=O)O [Valproic acid]
inactive: [1] 1.01 | Shigella flexneri 1.02 | Vibrio cholerae 1.05 | [2] 1.01 | P. vulgatus RND KO 1.06 | P. vulgatus WT 1.07 | [3] 1 | [4] 1.01

COc1cc(C)c(/C=C/C(C)=C/C=C/C(C)=C/C(=O)O)c(C)c1C [Acitretin]
inactive: [1] 0.995 | Shigella flexneri 1.02 | Vibrio cholerae 0.985 | [2] 0.99 | P. vulgatus RND KO 0.944 | P. vulgatus WT 0.956 | [3] 1 | [4] 0.998

CCC1=C(C)CN(C(=O)NCCc2ccc(S(=O)(=O)NC(=O)N[C@H]3CC[C@H](C)CC3)cc2)C1=O [Glimepiride]
inactive: [1] 1.02 | Shigella flexneri 1.01 | Vibrio cholerae 1.02 | [2] 1.01 | P. vulgatus RND KO 1.03 | P. vulgatus WT 1.01 | [3] 1.03 | [4] 0.993

CCCNC(=O)NS(=O)(=O)c1ccc(Cl)cc1 [Chlorpropamide]
inactive: [1] 1 | Shigella flexneri 1.02 | Vibrio cholerae 1.01 | [2] 0.996 | P. vulgatus RND KO 1.02 | P. vulgatus WT 1.06 | [3] 1.01 | [4] 1.04

CC(=O)Nc1c(I)c(C(=O)N[C@H]2C(O)O[C@H](CO)[C@@H](O)[C@@H]2O)c(I)c(N(C)C(C)=O)c1I (stereo partly drawn) [Metrizamide]
inactive: [1] 1.01 | Shigella flexneri 0.985 | Vibrio cholerae 0.988 | [2] 1.01 | P. vulgatus RND KO 1 | P. vulgatus WT 1.01 | [3] 1.02 | [4] 1.01
